According to the supplement of paper PMC7411054:
Where a name gives a salt, the structure may show the parent alone.

Legend:
Details in all cases: treatment time: 24 h
A549-ACTB-RAB5A [1] = assay: phenotypically active (imaging signature differs from DMSO and reproducible) at any of 0.3-9 uM (binary (1 = active, 0 = inactive)); higher = active
How it was run: (§1)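 Fifteen reporter lines derived from A549, HepG2 and WPMY1 cells by gene editing, carrying BFP for segmentation plus GFP and RFP/FusionRed markers, were exposed to 0.3, 1, 3 or 9 µM for 24 h in four wells each and imaged live. Live-cell features from each well were normalised to solvent control wells. A well set counted as deviating when ≥3 of 4 wells lay beyond the 95th percentile of control Euclidean distances, and as reproducible when the median replicate Pearson correlation exceeded the 95th percentile of non-replicates. Phenotypic activity was assigned only when both criteria were met.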

A549-CANX-COX4 = assay: as above
How it was run: as §1

A549-GM130-SQSTM1 = assay: as above
How it was run: as §1

A549-TP53BP1-CLTA [2] = assay: as above
How it was run: as §1

A549-TUBA1B-RELA = assay: as above
How it was run: as §1

HepG2-ACTB-RAB5A = assay: as above
How it was run: as §1

HepG2-CANX-COX4 = assay: as above
How it was run: as §1

HepG2-GM130-SQSTM1 = assay: as above
How it was run: as §1

HepG2-TP53BP1-CLTA [3] = assay: as above
How it was run: as §1

HepG2-TUBA1B-RELA = assay: as above
How it was run: as §1

WPMY1-ACTB-RAB5A = assay: as above
How it was run: as §1

WPMY1-CANX-COX4 = assay: as above
How it was run: as §1

WPMY1-GM130-SQSTM1 [4] = assay: as above
How it was run: as §1

WPMY1-TP53BP1-CLTA [5] = assay: as above
How it was run: as §1

WPMY1-TUBA1B-RELA = assay: as above
How it was run: as §1

A549-ACTB-RAB5A [6] = assay: lowest phenotypically active concentration; higher = less potent
How it was run: as §1

A549-TP53BP1-CLTA [7] = assay: as above
How it was run: as §1

HepG2-TP53BP1-CLTA [8] = assay: as above
How it was run: as §1

WPMY1-GM130-SQSTM1 [9] = assay: as above
How it was run: as §1

WPMY1-TP53BP1-CLTA [10] = assay: as above
How it was run: as §1

SMILES | phenotypically active (A549-ACTB-RAB5A [1]) | phenotypically active (A549-CANX-COX4) | phenotypically active (A549-GM130-SQSTM1) | phenotypically active (A549-TP53BP1-CLTA [2]) | phenotypically active (A549-TUBA1B-RELA) | phenotypically active (HepG2-ACTB-RAB5A) | phenotypically active (HepG2-CANX-COX4) | phenotypically active (HepG2-GM130-SQSTM1) | phenotypically active (HepG2-TP53BP1-CLTA [3]) | phenotypically active (HepG2-TUBA1B-RELA) | phenotypically active (WPMY1-ACTB-RAB5A) | phenotypically active (WPMY1-CANX-COX4) | phenotypically active (WPMY1-GM130-SQSTM1 [4]) | phenotypically active (WPMY1-TP53BP1-CLTA [5]) | phenotypically active (WPMY1-TUBA1B-RELA) | lowest phenotypically active concentration (A549-ACTB-RAB5A [6]) | lowest phenotypically active concentration (A549-TP53BP1-CLTA [7]) | lowest phenotypically active concentration (HepG2-TP53BP1-CLTA [8]) | lowest phenotypically active concentration (WPMY1-GM130-SQSTM1 [9]) | lowest phenotypically active concentration (WPMY1-TP53BP1-CLTA [10])
CCC1(CC)C(=O)NC(=O)N(C)C1=O [metharbital] | 0 (inactive) | 0 (inactive) | 0 (inactive) | 0 (inactive) | 0 (inactive) | 0 (inactive) | 0 (inactive) | 0 (inactive) | 0 (inactive) | 0 (inactive) | 0 (inactive) | 0 (inactive) | 0 (inactive) | 0 (inactive) | 0 (inactive) | – | – | – | – | –
CNC(=O)Oc1ccc2c(c1)[C@]1(C)CCN(C)[C@@H]1N2C [Eserine sulfate, physostigmine sulfate] | 0 (inactive) | 0 (inactive) | 0 (inactive) | 0 (inactive) | 0 (inactive) | 0 (inactive) | 0 (inactive) | 0 (inactive) | 0 (inactive) | 0 (inactive) | 0 (inactive) | 0 (inactive) | 0 (inactive) | 0 (inactive) | 0 (inactive) | – | – | – | – | –
CC(C)[C@@]1(NC(=O)[C@@H]2C[C@@H]3c4cccc5[nH]cc(c45)C[C@H]3N(C)C2)O[C@@]2(O)[C@@H]3CCCN3C(=O)[C@H](Cc3ccccc3)N2C1=O [Dihydroergocristine mesylate] | 1 (active) | 1 (active) | 1 (active) | 1 (active) | 1 (active) | 1 (active) | 1 (active) | 1 (active) | 1 (active) | 1 (active) | 1 (active) | 1 (active) | 1 (active) | 1 (active) | 1 (active) | 9 µM | 9 µM | 9 µM | 9 µM | 9 µM
CC1=CC(=O)C2=C(C)C[C@H](O)[C@@H]3[C@H](OC(=O)[C@H]3C)[C@@H]12 [Austricine hydrate] | 0 (inactive) | 0 (inactive) | 0 (inactive) | 0 (inactive) | 0 (inactive) | 0 (inactive) | 0 (inactive) | 0 (inactive) | 0 (inactive) | 0 (inactive) | 0 (inactive) | 0 (inactive) | 0 (inactive) | 0 (inactive) | 0 (inactive) | – | – | – | – | –
CC(C)(C)c1cc(C=C(C#N)C#N)cc(C(C)(C)C)c1O [Malonoben] | 1 (active) | 1 (active) | 1 (active) | 1 (active) | 1 (active) | 1 (active) | 1 (active) | 1 (active) | 1 (active) | 1 (active) | 1 (active) | 1 (active) | 1 (active) | 1 (active) | 1 (active) | 1 µM | 3 µM | 1 µM | 1 µM | 1 µM
COc1cc([C@@H]2c3cc4c(cc3[C@H](O)[C@H]3COC(=O)[C@H]23)OCO4)cc(OC)c1OC [Podophyllotoxin] | 1 (active) | 1 (active) | 1 (active) | 1 (active) | 1 (active) | 1 (active) | 1 (active) | 1 (active) | 1 (active) | 1 (active) | 1 (active) | 1 (active) | 1 (active) | 1 (active) | 1 (active) | ≤ 0.3 µM | ≤ 0.3 µM | 1 µM | ≤ 0.3 µM | ≤ 0.3 µM
C[C@@]1(CO)[C@H](O)CC[C@@]2(C)[C@H]1CC[C@H]1C[C@@H]3C[C@@]12CC[C@]3(O)CO [Aphidicolin] | 1 (active) | 1 (active) | 1 (active) | 1 (active) | 1 (active) | 1 (active) | 1 (active) | 1 (active) | 1 (active) | 1 (active) | 1 (active) | 1 (active) | 1 (active) | 1 (active) | 1 (active) | ≤ 0.3 µM | ≤ 0.3 µM | ≤ 0.3 µM | ≤ 0.3 µM | 1 µM
CCN(CC)C(C)C(=O)c1ccccc1 (stereo unspecified) [amfepramone] | 0 (inactive) | 0 (inactive) | 0 (inactive) | 0 (inactive) | 0 (inactive) | 0 (inactive) | 0 (inactive) | 0 (inactive) | 0 (inactive) | 0 (inactive) | 0 (inactive) | 0 (inactive) | 0 (inactive) | 0 (inactive) | 0 (inactive) | – | – | – | – | –
CC[C@@H](C(=O)[C@@H](C)[C@@H](O)[C@H](C)[C@@H]1O[C@@H]([C@@H](CC)C(=O)O)CC[C@@H]1C)[C@H]1O[C@]2(C=C[C@@H](O)[C@]3(CC[C@@](C)([C@H]4CC[C@](O)(CC)[C@H](C)O4)O3)O2)[C@H](C)C[C@@H]1C [Salinomycin Sodium] | 1 (active) | 1 (active) | 1 (active) | 1 (active) | 1 (active) | 1 (active) | 1 (active) | 1 (active) | 1 (active) | 1 (active) | 1 (active) | 1 (active) | 1 (active) | 1 (active) | 1 (active) | ≤ 0.3 µM | ≤ 0.3 µM | 1 µM | ≤ 0.3 µM | ≤ 0.3 µM
COc1ccc2c(c1)/C(=C/c1c[nH]cn1)C(=O)N2 | 1 (active) | 1 (active) | 1 (active) | 1 (active) | 1 (active) | 1 (active) | 1 (active) | 1 (active) | 1 (active) | 1 (active) | 1 (active) | 1 (active) | 1 (active) | 1 (active) | 1 (active) | 1 µM | 1 µM | 1 µM | 1 µM | 1 µM
CC(C)[C@H]1C(=O)O[C@@H]2CCN3CC=C(COC(=O)[C@](C)(O)[C@@]1(C)O)[C@H]23 [Trichodesmine] | 0 (inactive) | 0 (inactive) | 0 (inactive) | 0 (inactive) | 0 (inactive) | 0 (inactive) | 0 (inactive) | 0 (inactive) | 0 (inactive) | 0 (inactive) | 0 (inactive) | 0 (inactive) | 0 (inactive) | 0 (inactive) | 0 (inactive) | – | – | – | – | –
N#CC(C#N)=NNc1ccc(OC(F)(F)F)cc1 | 1 (active) | 1 (active) | 1 (active) | 1 (active) | 1 (active) | 1 (active) | 1 (active) | 1 (active) | 1 (active) | 1 (active) | 1 (active) | 1 (active) | 1 (active) | 1 (active) | 1 (active) | 9 µM | 9 µM | 9 µM | 9 µM | 3 µM
CC(C)N(CCC(C(N)=O)(c1ccccc1)c1ccccn1)C(C)C (stereo unspecified) [disopyramide] | 0 (inactive) | 0 (inactive) | 0 (inactive) | 0 (inactive) | 0 (inactive) | 0 (inactive) | 0 (inactive) | 0 (inactive) | 0 (inactive) | 0 (inactive) | 0 (inactive) | 0 (inactive) | 0 (inactive) | 0 (inactive) | 0 (inactive) | – | – | – | – | –
C#CCN(C)[C@H](C)Cc1ccccc1 [selegiline] | 0 (inactive) | 0 (inactive) | 0 (inactive) | 0 (inactive) | 0 (inactive) | 0 (inactive) | 0 (inactive) | 0 (inactive) | 0 (inactive) | 0 (inactive) | 0 (inactive) | 0 (inactive) | 0 (inactive) | 0 (inactive) | 0 (inactive) | – | – | – | – | –
O=C1C[C@@H]2OCC=C3C[N+]4([O-])CC[C@]56c7ccccc7N1[C@H]5[C@H]2[C@H]3C[C@@H]64 (stereo partly specified) [Genostrychnine base] | 0 (inactive) | 0 (inactive) | 0 (inactive) | 0 (inactive) | 0 (inactive) | 0 (inactive) | 0 (inactive) | 0 (inactive) | 0 (inactive) | 0 (inactive) | 0 (inactive) | 0 (inactive) | 0 (inactive) | 0 (inactive) | 0 (inactive) | – | – | – | – | –
O=C(O)CC[N+](=O)[O-] [3-Nitropropionic acid] | 0 (inactive) | 0 (inactive) | 0 (inactive) | 0 (inactive) | 0 (inactive) | 0 (inactive) | 0 (inactive) | 0 (inactive) | 0 (inactive) | 0 (inactive) | 0 (inactive) | 0 (inactive) | 0 (inactive) | 0 (inactive) | 0 (inactive) | – | – | – | – | –
COc1ccc2c(c1O)-c1c(OC)c(OC)cc3c1[C@H](C2)N(C)CC3 [Isocorydine (+)] | 0 (inactive) | 0 (inactive) | 0 (inactive) | 0 (inactive) | 0 (inactive) | 0 (inactive) | 0 (inactive) | 0 (inactive) | 0 (inactive) | 0 (inactive) | 0 (inactive) | 0 (inactive) | 0 (inactive) | 0 (inactive) | 0 (inactive) | – | – | – | – | –
CCN(C)C(=O)Oc1cccc([C@H](C)N(C)C)c1 [rivastigmine] | 0 (inactive) | 0 (inactive) | 0 (inactive) | 0 (inactive) | 0 (inactive) | 0 (inactive) | 0 (inactive) | 0 (inactive) | 0 (inactive) | 0 (inactive) | 0 (inactive) | 0 (inactive) | 0 (inactive) | 0 (inactive) | 0 (inactive) | – | – | – | – | –
O=C1C[C@@H]2OCC=C3CN4CC[C@]56c7ccccc7N1[C@H]5[C@H]2[C@H]3C[C@H]46 [Strychnine] | 1 (active) | 0 (inactive) | 0 (inactive) | 0 (inactive) | 0 (inactive) | 0 (inactive) | 0 (inactive) | 0 (inactive) | 0 (inactive) | 0 (inactive) | 0 (inactive) | 0 (inactive) | 0 (inactive) | 0 (inactive) | 0 (inactive) | 9 µM | – | – | – | –
C/C=C1\C[C@@H](C)[C@](O)(CO)C(=O)OCC2=CCN3CC[C@@H](OC1=O)[C@@H]23 [Retrorsine] | 0 (inactive) | 0 (inactive) | 0 (inactive) | 0 (inactive) | 0 (inactive) | 0 (inactive) | 0 (inactive) | 0 (inactive) | 0 (inactive) | 0 (inactive) | 0 (inactive) | 0 (inactive) | 0 (inactive) | 0 (inactive) | 0 (inactive) | – | – | – | – | –
